Source: PubChem (National Center for Advancing Translational Sciences (NCATS))
HT1080 IDH1KD tx = toxicity to HT-1080 IDH1 knockdown cells (counter line); HT-1080 IDH1 knockdown viability, ATP luminescence, 48 h; Potency, µM (titrated, usually from 46.1 µM), for the others: at the highest dose activity, negative = toxicity, actives largely listed as cytotoxic; 2% of 360,000 active;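 further: 0% = DMSO wells and -100% = cell-free medium wells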
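Assay cells: HT-1080 with IDH1 knockdown, 750 per well, RPMI/5% FBS. Exposure: 48 h at 37 °C following 2 h pre-incubation. Read: CellTiter-Glo luminescence; fitted concentration-response, curve class assigned.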
KB-3-1 tox = KB-3-1 parental cell cytotoxicity. KB-3-1 viability, CellTiter-Glo ATP luminescence, 72 h. 1.4% of 400,000 active. Potency, µM (series often up to 46.1 µM), actives largely listed as cytotoxic; further: nearly all actives have a fitted effect of over 60% in size
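Using CellTiter-Glo luminescence, growth of non-resistant KB-3-1 adenocarcinoma cells is assessed 72 h after pin-tool compound addition at 37 °C. Normalized responses across the concentration series yield fitted curves.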
DT40 TDP1 CPT = DT40-hTDP1 cell growth loss with CPT; 12% of 420,000 active; Potency, µM (highest dose often 46.2 µM), without a hit: top-dose activity change, negative = growth inhibition, usual class: inhibitors; chicken DT40 Tdp1-/-;hTDP1 cells + 20 nM CPT, ATP luminescence, 48 h; AID 686979; further: nearly all actives have a fitted effect of over 55% in size
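Cell growth measured by CellTiter-Glo luminescence after a minimum 48 h, 37 C compound exposure with 20 nM CPT in Tdp1-knockout DT40 cells stably expressing hTDP1, seeded 400/well; qHTS titration format.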
HT1080NT lethal = kills 2HG-producing HT-1080-NT fibrosarcoma cells. HT-1080-NT fibrosarcoma viability, CellTiter-Glo ATP luminescence, 48 h. Potency, µM (titrated, usually from 46.1 µM), inactives show at the highest dose activity, negative = less viability, most hits filed as cytotoxic. 1.6% of 360,000 active. AID 686970;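 further: NT is the 2HG producing partner of a matched IDH1 knockdown line; 0% = DMSO-treated cells and -100% = media-only wells without cells; nearly all actives have a fitted effect of over 55% in size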
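Read-out is CellTiter-Glo luminescence after 10 minutes at room temperature, following 48 hours' compound treatment of HT-1080-NT cells (750 cells/well, RPMI, 5% FBS, 37 degrees C).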
KB-V1 MDR tox = KB-V1 MDR subline cytotoxicity. KB-V1 MDR cells viability, CellTiter-Glo, 72 h. AID 1347076. Potency, µM (series often up to 46.1 µM), usual class: cytotoxic. 3.4% of 400,000 active; further: nearly all actives have a fitted effect of over 60% in size
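Readout: CellTiter-Glo luminescence, 10 min after addition. Cells: KB-V1 MDR subline, 72 h at 37 degrees C with compound. Analysis: corrected, normalized data fitted to concentration-effect curves.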
TDP1 cell noCPT = qHTS for Inhibitors of human tyrosyl-DNA phosphodiesterase 1 (TDP1): qHTS in cells in absence of CPT | 15% of 420,000 active | Potency, µM (titrated, usually from 46.2 µM), for inactives: at the top dose activity change, negative = growth inhibition, hits mostly inhibitors | DT40 Tdp1-/- hTDP1 cells, no CPT, ATP luminescence, 48 h; further: nearly all actives have a fitted effect of over 55% in size
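Stably hTDP1-transfected Tdp1-null chicken DT40 cells were treated with library compounds minus camptothecin and grown for at least 48 hr at 37 °C, after which cellular ATP was quantified by luminescence.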
* = called active by the depositor; i = inactive; ? = inconclusive; . = no result shown; [ ] = dose if it differs, or a comment. A selection: hits, their analogues and other compounds. The true share with any hit is near 19%. The call rests on the fitted dose curve; in most records, active means well fitted curve in the direction sought with a large enough effect; inconclusive means small, poorly fitted or top-dose-only effect, or another doubt; inactive means no such curve, though single readings can be large; an effect the other way counts as inactive or inconclusive. Unless noted, on the % scale 0 is the no-effect control and ±100 the full control effect; potency means the concentration at half of the fitted maximal effect.

SMILES	HT1080 IDH1KD tx	KB-3-1 tox	DT40 TDP1 CPT	HT1080NT lethal	KB-V1 MDR tox	TDP1 cell noCPT
O=C(CN1C(=O)c2ccccc2C1=O)NC1CCS(=O)(=O)C1 (stereo not given)	4%	i	-6%	7%	i	0%
O=C(CC1SC(N2CCCC2)=NC1=O)Nc1ccc(C(=O)Nc2ncccc2O)cc1 (stereo not given)	?	?	15µM*	-27%	i	10µM*
CCN1C(=O)CC(c2ccccc2)N(C2CCCC2)c2nc(Nc3ccc(C(=O)NC4CCN(C)CC4)cc3OC)ncc21 (stereo not given)	23µM*	18µM*	?	?	?	?
C=CCC[C@H](Cc1ccc(F)cc1)C(=O)OC[C@@H](Cc1c[nH]c2ccccc12)NC(=O)[C@@H](CC=C)CC(=O)N[C@H](CO)Cc1ccccc1	-10%	i	18µM*	-4%	i	15µM*
CCOCCCNC(=O)Nc1cc(C(=O)NCc2ccc(C(C)C)cc2)ccc1N1CCCC1	.	i	26µM*	.	i	?
COc1cccc(OCC(O)CNC(=O)c2oc3ccc(C)cc3c2C)c1 (stereo not given)	-2%	i	7%	-14%	i	?
CCOc1ccc(C(=O)Nc2ccc3c(c2)N(C(C)=O)CCC3)cc1OCC	.	.	?	.	.	21µM*
Nc1nccs1	13%[92.2 µM]	.	-2%	12%[92.2 µM]	.	-19%
COc1ccccc1C(C)NC(=O)c1ccccc1SCC(=O)N1CCCC1 (stereo not given)	-16%	i	-12%	-9%	i	-19%
CCCCN(CC)C(=O)CSc1nc2n[nH]c(C)c2c(=N)n1-c1cccc(Cl)c1	.	.	12µM*	.	.	10µM*
Cc1ccc(OC(C)C(=O)Nc2cc(C)on2)cc1 (stereo not given)	2%	i	-15%	6%	i	10%
CC(=O)NC(=S)NNC(=O)C(c1ccccc1)c1ccccc1	-22%	?	13µM*	0%	i	21µM*
CCOC(=O)c1cccc(NC(=O)CSc2cc(=O)n(C)c3ccccc23)c1	.	i	21µM*	.	i	?
CCOc1cc2c(c3c1C(c1ccccc1)N(S(=O)(=O)c1ccc(C)cc1)C3)C(=O)C=CC2=O (stereo not given)	12µM*	?	0.52µM*	6.5µM*	?	0.58µM*
CC(NC(=O)c1ccccc1F)c1nnc(SCC(=O)NC2CCCC2)n1C (stereo not given)	9%	i	-6%	9%	i	9%
COc1cc(C(=O)NCC2(c3ccccc3)CCCC2)cc(OC)c1OC	8%	i	15µM*	30%	i	15µM*
Cc1ccc2c(c1)NC(=O)C(CC(=O)N(C)Cc1ccccc1)O2 (stereo not given)	6%	i	-24%	7%	i	-20%
Cc1ccc(NC(=O)Cn2nc(C)c([N+](=O)[O-])c2C)cc1C	-13%	i	-23%	0%	i	-21%
COc1cc(CC(=O)Nc2ccc3nc(SC)sc3c2)cc(OC)c1OC	3%	i	?	-5%	?	21µM*
Cc1cc([N+](=O)[O-])nn1CCCC(=O)Nc1cc(Oc2ccccc2)cc([N+](=O)[O-])c1	-1%	i	16µM*	-3%	i	21µM*
CCS(=O)(=O)c1ncc(Cl)c(C(=O)N(Cc2ccccc2)c2ccc(OC)cc2)n1	.	.	1µM*	.	.	0.65µM*
O=C(CCNS(=O)(=O)c1ccc(Br)cc1)NCc1ccc(Cl)cc1	-7%	i	?	-13%	i	0%
COc1ccc(S(=O)(=O)NCc2ccccn2)cc1NC(=O)c1ccccc1C	?	15µM*	4.1µM*	?	?	4.6µM*
CCCCNC(=O)CCC1N=C2c3ccccc3N=C(SCC(=O)NCCc3ccc(OC)c(OC)c3)N2C1=O (stereo not given)	.	i	6%	.	i	0%
COc1ccc(NS(=O)(=O)c2ccc(O)c(NC(=O)c3cc4c(C)nn(-c5ccc(F)cc5)c4s3)c2)cc1	?	?	-28%	?	i	?
SMILES	HT1080 IDH1KD tx	KB-3-1 tox	DT40 TDP1 CPT	HT1080NT lethal	KB-V1 MDR tox	TDP1 cell noCPT
CCOC(=O)C1(Cc2cccc(F)c2)CCN(Cc2c(C)nn(CC)c2C)CC1	-4%	i	23µM*	-5%	i	?
COc1cccc2cc(C(=O)Nc3ccccc3C)/c(=N/O)oc12	0%	i	16µM*	-2%	i	16µM*
CC(O)[C@H]1CC[C@H]2[C@@H]3CC[C@@H]4C[C@@H](O)CC[C@]4(C)[C@H]3CC[C@]12C (stereo not given in full)	.	.	-1%	.	.	-9%
COc1ccc(C(=O)NCCS(=O)(=O)N2CCCC2)cc1	7%	i	13%	11%	i	-23%
COc1ncnc2c1ncn2CCCNCC(C)c1ccccc1 (stereo not given)	-1%	i	3%	8%	i	-8%
Cc1ccc(NC(=O)CN(C)C(=O)COC(=O)[C@@H](NC(=O)c2ccccc2F)C(C)C)cc1	1%	i	-22%	5%	i	-2%
COc1cc(NC(=S)N2CCN(CCO)CC2)c(OC)cc1Cl	0%	i	-12%	-1%	i	-6%
CN(CC(=O)Nc1ccc(S(=O)(=O)N2CCCC2)cc1)Cc1ccc(Cl)cc1	-16%	i	16µM*	-15%	?	?
O=C1N[C@@H](Cc2ccccc2)C(=O)N1CCN1CCOCC1	15%	i	-7%	7%	i	-4%
CCOC(=O)c1ccc(NC(=O)c2ccc(NS(C)(=O)=O)cc2)cc1	-22%	i	?	?	?	?
Oc1ccc(N=Nc2nc(-c3ccccc3)c(-c3ccccc3)[nH]2)cc1	-21%	?	?	-5%	?	23µM*
CCN(CC)S(=O)(=O)c1ccc(N/N=C(\C)c2ccc(OC)cc2O)nc1	?	?	3.3µM*	?	?	29µM*
CC1=C(C(=O)N(C)C)CC(CC(=O)NCCc2ccccn2)C(=O)N1Cc1ccccc1 (stereo not given)	3%	i	-5%	1%	i	3%
CCCC(=O)NCCCc1nc2ccccc2n1C(C)C	0%	i	?	2%	i	15µM*
